The full data set covers some 8,800 targets. This sample favours those with a hit. About 0.5% of all pairs of compound and target were hits. Unmarked numbers belong to inactive results.
Legend:
Test in all cases: log2 fold change, soluble protein after heating vs DMSO (PISA); higher = thermal stabilisation; K562 lysate, 10 uM; active = over 0.2 and 3.5 SD of the protein, either way, in both replicates (recomputed)
erlotinib = compound: C#Cc1cccc(Nc2ncnc3cc(OCCOC)c(OCCOC)cc23)c1 [erlotinib]
How it was run: (§1)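 Quantification was by TMTpro 16plex LC-MS/MS with equalised channel sums, applied to the supernatant after 21,000xg for 90 min. Samples were crude K562 extract at 1 mg/mL protein in PBS pH 7.4 with 1 mM MgCl2, treated with 10 μM compound for 30 min, heated for 3 min across 48°C-58°C, pooled and brought to 0.5% NP-40 at 4°C. Values are log-two fold changes in thermal stability relative to solvent controls, from duplicates.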

[1] = compound: C1=CC(=CC=C1C2=NC3=C(N2)C=C(C=C3)C(=O)N)OC4=CC=C(C=C4)Cl
How it was run: as §1

[2] = compound: C1=CC=C(C=C1)C2=NC(=C(N2)C3=CC=NC=C3)C4=CC(=C(C=C4)Cl)O
How it was run: as §1

IRAK-1-4 Inhibitor I = compound: C1COCCN1CCN2C3=CC=CC=C3N=C2NC(=O)C4=CC(=CC=C4)[N+](=O)[O-] [IRAK-1-4 Inhibitor I]
How it was run: as §1

[3] = compound: CC(=O)c1cnc2ccc(-c3cc(Cl)c(O)c(Cl)c3)nc2c1N[C@H]1CC[C@H](CN(C)C)CC1
How it was run: as §1

ralimetinib = compound: CC(C)(C)Cn1c(N)nc2ccc(-c3[nH]c(C(C)(C)C)nc3-c3ccc(F)cc3)nc21 [ralimetinib]
How it was run: as §1

[4] = compound: CC(C)(O)CC(=O)NCCn1ccc2ncnc(Nc3ccc(Oc4cccc(C(F)(F)F)c4)c(Cl)c3)c21
How it was run: as §1

[5] = compound: CC(C)C1=C2N=C(C=C(N2N=C1)NCC3=CC=CC=C3)NCCCCCCN
How it was run: as §1

[6] = compound: CC1=C(C(CC(=O)N1)C2=CC=C(C=C2)C(F)(F)F)C(=O)NC3=C(C=C4C(=C3)C=NN4)F
How it was run: as §1

[7] = compound: CC1=C(C=C(C=C1)NC(=O)C2=CC(=CC=C2)C(C)(C)C#N)NC3=CC4=C(C=C3)N=CN(C4=O)C
How it was run: as §1

[8] = compound: CC1=C(C=C(C=C1)NC(=O)C2=CC(=CC=C2)N(C)C)NC(=O)C3=CC=C(C=C3)O
How it was run: as §1

[9] = compound: CC1=CC=C(C=C1)SC2=C3C=C(SC3=CN=C2)C(=O)N
How it was run: as §1

[10] = compound: C1=CC2=NC=CN=C2C=C1/C=C/3\C(=O)NC(=O)S3
How it was run: as §1

ibrutinib = compound: C=CC(=O)N1CCC[C@@H](n2nc(-c3ccc(Oc4ccccc4)cc3)c3c(N)ncnc32)C1 [ibrutinib]
How it was run: as §1

[11] = compound: C1CCN(C1)C(=O)NC2=CC=CC(=C2)NC3=NC=C(C(=N3)NCCC4=CN=CN4)Br
How it was run: as §1

[12] = compound: C1CN(CCC1(CC2=CC=C(C=C2)Cl)N)C3=NC=NC4=C3C=CN4
How it was run: as §1

[13] = compound: CC1=C(C2=C(C=C1)C(=O)C3=CC=CC=C3N2CCCN)C
How it was run: as §1

[14] = compound: C/C(=N\NC(=O)C1=CC(=CC=C1)S(=O)(=O)N2CCOCC2)/C3=C(C=CC(=C3)Cl)O
How it was run: as §1

[15] = compound: C1=CC2=C(C=CC(=C2)/C=C\3/C(=O)NC(=NCC4=CC=CS4)S3)N=C1
How it was run: as §1

[16] = compound: C1=CC=C2C(=C1)C3=NNC4=CC=CC(=C43)C2=O
How it was run: as §1

Chain of UniProt O95718 (O95718 whole entry, looked up): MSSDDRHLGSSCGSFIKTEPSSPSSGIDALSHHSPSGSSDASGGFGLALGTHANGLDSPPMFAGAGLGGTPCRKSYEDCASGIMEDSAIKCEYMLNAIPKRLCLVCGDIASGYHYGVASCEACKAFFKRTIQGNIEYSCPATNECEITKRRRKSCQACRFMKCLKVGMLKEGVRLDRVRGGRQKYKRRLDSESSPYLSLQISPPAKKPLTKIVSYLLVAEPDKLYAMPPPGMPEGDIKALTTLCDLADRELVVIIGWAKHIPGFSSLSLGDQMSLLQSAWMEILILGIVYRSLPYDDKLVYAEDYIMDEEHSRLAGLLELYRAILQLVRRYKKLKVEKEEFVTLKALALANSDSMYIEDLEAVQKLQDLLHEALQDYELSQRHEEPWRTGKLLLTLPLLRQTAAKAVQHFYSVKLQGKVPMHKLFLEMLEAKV
Chain of UniProt P58012 (P58012 whole entry, looked up): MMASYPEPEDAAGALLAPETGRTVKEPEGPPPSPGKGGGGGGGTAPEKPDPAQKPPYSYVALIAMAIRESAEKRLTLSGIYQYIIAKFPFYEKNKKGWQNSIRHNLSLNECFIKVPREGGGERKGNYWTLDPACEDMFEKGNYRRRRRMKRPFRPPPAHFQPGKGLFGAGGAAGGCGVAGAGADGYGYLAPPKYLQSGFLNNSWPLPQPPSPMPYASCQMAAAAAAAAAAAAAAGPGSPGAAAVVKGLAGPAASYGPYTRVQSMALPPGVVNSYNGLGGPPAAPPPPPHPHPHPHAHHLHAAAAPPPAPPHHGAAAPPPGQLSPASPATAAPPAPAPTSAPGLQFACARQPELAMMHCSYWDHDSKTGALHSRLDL
Chain of UniProt Q14153 (Q14153 whole entry, looked up): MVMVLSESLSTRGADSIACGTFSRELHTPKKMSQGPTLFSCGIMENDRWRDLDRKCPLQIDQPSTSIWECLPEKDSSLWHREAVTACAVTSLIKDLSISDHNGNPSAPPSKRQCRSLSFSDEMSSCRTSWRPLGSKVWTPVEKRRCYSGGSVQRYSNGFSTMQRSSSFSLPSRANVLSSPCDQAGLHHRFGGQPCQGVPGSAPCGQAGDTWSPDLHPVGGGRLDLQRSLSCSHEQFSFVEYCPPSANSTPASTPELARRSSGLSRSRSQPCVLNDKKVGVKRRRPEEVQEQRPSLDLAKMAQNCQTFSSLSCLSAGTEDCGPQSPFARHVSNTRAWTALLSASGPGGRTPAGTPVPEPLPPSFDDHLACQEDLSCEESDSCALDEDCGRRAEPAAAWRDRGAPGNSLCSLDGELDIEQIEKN
Chain of UniProt P11171 (P11171 whole entry, looked up): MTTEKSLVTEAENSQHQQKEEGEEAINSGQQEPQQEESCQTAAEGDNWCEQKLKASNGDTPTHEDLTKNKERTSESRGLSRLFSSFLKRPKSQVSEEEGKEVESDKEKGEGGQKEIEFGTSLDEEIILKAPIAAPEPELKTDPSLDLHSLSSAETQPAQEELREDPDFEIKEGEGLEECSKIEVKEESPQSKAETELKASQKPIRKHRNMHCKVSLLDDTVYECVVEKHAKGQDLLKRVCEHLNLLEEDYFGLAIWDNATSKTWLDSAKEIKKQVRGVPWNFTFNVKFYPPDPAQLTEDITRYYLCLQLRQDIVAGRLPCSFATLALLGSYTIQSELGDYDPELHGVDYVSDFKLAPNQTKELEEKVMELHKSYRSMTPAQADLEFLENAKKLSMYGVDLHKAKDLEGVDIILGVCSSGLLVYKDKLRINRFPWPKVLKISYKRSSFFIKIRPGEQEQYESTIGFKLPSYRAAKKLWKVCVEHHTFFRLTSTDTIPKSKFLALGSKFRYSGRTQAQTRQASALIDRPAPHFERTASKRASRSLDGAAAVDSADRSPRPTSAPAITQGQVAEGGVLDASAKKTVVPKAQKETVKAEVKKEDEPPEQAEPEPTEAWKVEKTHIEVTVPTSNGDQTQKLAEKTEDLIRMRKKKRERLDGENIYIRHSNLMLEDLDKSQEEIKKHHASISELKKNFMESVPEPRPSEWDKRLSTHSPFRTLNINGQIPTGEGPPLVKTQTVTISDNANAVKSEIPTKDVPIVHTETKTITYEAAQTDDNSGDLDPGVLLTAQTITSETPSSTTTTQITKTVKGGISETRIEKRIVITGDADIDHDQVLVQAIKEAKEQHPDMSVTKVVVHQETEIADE
Chain of UniProt Q5HYJ3 (Q5HYJ3 whole entry, looked up): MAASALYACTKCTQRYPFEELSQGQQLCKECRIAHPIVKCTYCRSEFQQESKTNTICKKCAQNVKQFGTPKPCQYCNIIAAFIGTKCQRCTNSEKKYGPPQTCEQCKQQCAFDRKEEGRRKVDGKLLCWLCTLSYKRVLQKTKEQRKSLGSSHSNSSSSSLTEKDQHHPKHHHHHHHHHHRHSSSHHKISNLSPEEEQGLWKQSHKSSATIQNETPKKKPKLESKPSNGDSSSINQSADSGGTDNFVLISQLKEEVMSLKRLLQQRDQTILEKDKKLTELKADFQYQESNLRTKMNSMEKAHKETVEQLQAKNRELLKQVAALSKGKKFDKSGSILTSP
Chain of UniProt Q9Y2H6 (Q9Y2H6 whole entry, looked up): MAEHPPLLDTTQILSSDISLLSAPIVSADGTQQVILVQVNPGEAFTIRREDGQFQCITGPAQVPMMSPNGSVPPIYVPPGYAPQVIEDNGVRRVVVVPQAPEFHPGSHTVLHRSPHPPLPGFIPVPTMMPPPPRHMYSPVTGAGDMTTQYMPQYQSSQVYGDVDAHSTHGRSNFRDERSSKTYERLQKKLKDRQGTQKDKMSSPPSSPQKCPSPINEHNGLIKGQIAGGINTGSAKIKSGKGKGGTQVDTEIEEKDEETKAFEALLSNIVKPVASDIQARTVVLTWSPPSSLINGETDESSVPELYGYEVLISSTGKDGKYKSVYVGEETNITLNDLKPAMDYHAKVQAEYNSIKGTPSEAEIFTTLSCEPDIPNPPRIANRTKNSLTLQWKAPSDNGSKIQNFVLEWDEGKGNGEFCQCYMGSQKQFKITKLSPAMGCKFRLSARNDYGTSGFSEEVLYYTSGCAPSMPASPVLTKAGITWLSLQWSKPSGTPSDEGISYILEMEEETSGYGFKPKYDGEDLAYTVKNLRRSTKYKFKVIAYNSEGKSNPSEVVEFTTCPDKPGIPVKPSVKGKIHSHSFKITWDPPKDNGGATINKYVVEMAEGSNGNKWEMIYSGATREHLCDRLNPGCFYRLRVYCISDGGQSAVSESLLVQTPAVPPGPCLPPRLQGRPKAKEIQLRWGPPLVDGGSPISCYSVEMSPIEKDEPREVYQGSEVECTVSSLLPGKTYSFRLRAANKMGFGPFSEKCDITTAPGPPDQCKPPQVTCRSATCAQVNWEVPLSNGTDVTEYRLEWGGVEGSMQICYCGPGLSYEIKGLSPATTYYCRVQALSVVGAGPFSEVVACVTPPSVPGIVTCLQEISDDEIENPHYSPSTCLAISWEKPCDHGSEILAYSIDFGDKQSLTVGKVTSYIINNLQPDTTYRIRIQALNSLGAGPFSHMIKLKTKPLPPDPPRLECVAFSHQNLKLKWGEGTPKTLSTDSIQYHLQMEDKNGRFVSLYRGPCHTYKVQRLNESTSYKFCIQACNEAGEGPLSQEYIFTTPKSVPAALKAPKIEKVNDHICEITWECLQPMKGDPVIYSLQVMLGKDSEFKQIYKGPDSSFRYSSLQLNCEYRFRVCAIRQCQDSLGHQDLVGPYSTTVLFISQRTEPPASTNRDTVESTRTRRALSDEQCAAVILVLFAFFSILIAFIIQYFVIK
Chain of UniProt Q8TF64 (Q8TF64 whole entry, looked up): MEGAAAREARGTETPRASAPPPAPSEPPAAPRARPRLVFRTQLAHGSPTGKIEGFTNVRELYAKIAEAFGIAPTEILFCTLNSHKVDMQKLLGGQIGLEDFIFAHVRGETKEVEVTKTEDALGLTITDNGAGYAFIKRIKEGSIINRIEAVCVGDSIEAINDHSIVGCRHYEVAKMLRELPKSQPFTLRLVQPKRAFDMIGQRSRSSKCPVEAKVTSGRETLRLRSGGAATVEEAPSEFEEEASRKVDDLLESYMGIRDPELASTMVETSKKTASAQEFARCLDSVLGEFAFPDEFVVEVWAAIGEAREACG
Chain of UniProt Q08426 (Q08426 whole entry, looked up): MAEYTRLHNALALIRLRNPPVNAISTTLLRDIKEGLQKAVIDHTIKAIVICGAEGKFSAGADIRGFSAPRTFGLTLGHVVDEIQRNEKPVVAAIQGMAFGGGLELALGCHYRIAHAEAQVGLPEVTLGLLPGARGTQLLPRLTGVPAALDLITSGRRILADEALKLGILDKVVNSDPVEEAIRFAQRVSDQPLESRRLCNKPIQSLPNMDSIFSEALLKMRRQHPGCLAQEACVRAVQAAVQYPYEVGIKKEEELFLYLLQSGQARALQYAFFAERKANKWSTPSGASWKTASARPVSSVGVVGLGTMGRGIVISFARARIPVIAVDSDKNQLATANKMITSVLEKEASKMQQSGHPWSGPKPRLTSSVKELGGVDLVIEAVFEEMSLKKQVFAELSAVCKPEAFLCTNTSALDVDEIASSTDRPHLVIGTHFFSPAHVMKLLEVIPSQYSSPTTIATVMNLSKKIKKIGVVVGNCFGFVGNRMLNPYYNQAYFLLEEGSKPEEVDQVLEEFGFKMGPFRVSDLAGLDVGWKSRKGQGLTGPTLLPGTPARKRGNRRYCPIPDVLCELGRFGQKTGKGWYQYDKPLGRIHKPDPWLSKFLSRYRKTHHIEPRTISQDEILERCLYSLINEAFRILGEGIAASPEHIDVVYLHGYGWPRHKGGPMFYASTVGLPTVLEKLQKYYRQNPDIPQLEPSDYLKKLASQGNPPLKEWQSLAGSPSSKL
Chain of UniProt Q6IPR1 (Q6IPR1 whole entry, looked up): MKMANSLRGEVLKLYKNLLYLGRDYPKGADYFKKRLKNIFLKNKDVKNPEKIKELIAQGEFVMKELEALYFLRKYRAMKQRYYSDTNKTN
Chain of UniProt Q9UKR5 (Q9UKR5 whole entry, looked up): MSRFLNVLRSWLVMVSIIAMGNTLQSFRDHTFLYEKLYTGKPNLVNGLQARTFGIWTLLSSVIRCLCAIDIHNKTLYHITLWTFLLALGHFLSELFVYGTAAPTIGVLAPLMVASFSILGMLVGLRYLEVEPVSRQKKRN

Row | Target | log2 fold change (erlotinib) | log2 fold change [1] | log2 fold change [2] | log2 fold change (IRAK-1-4 Inhibitor I) | log2 fold change [3] | log2 fold change (ralimetinib) | log2 fold change [4] | log2 fold change [5] | log2 fold change [6] | log2 fold change [7] | log2 fold change [8] | log2 fold change [9] | log2 fold change [10] | log2 fold change (ibrutinib) | log2 fold change [11] | log2 fold change [12] | log2 fold change [13] | log2 fold change [14] | log2 fold change [15] | log2 fold change [16]
1 | EPB41 isoform 4 (UniProt P11171) | -0.128 | -0.054 | -0.012 | 0.002 | 0.048 | -0.056 | -0.018 | 0.148 | -0.012 | 0.042 | -0.001 | -0.004 |  |  |  |  |  |  |  | 
2 | DYRK1A isoform 2 (UniProt Q13627) | -0.064 | -0.476 | 0.069 | -0.595 |  | 0.085 | -0.241 | 0.005 |  | 0.004 | -0.081 |  | 0.247 | -0.063 |  |  |  |  |  | 
3 | FOXL2 (UniProt P58012) | 0.274 | -0.129 | -0.085 | 0.026 | -0.065 | 0.264 | -0.095 | 0.161 |  |  | 0.02 | -0.035 | -0.006 | -0.074 | -0.024 | 0.187 | -0.023 |  |  | 
4 | DTL (UniProt Q9NZJ0) | 0.106 | 0.012 | -0.002 | 0.006 |  | 0.037 | -0.024 | -0.05 | 0.041 | 0.071 | -0.037 |  | -0.029 | 0.012 |  |  | -0.104 | -0.053 | 0.067 | -0.072
5 | GDE1 (UniProt Q9NZC3) | 0.042 | 0.02 | 0.097 | -0.01 | -0.017 | 0.067 | 0.026 | 0.025 |  | -0.036 | -0.122 | -0.014 | -0.032 | -0.047 | 0.05 | 0.027 | -0.038 |  |  | 
6 | EIF2AK3 (UniProt Q9NZJ5) | -0.014 | 0.015 | -0.049 | -0.044 | 0.003 | 0.039 | -0.191 | 0.012 | -0.052 |  | -0.061 | -0.07 |  |  |  |  | 0.037 |  |  | 
7 | FAM53B (UniProt Q14153) | 0.057 | -0.03 | -0.047 | 0.203 |  | -0.299 | -0.084 | 0.037 | 0.098 | -0.07 | -0.263 |  | -0.004 | 0.037 | -0.034 | 0.006 | 0.161 | -0.087 | 0.015 | -0.024
8 | EIF3I (UniProt Q5TFK1) |  |  |  |  | 0.266 |  |  |  | -0.661 |  |  | -0.059 |  |  |  |  |  |  |  | 
9 | GIPC3 (UniProt Q8TF64) | -0.049 | 0.091 | 0.063 | 0.101 | -0.078 | -0.019 | -0.011 | 0.022 | 0.282 | 0.185 | -0.033 | -0.13 | -0.025 | -0.021 | 0.008 | 0.139 | -0.019 |  |  | 
10 | EWSR1 (UniProt H7BY36) |  |  | -0.208 | -0.074 |  | -0.073 | -0.052 |  |  | 0.071 | 0.39 |  | 0.111 | -0.288 | -0.011 | -0.035 | -0.126 | -0.711 | -0.346 | -0.428
11 | ERG28 (UniProt Q9UKR5) |  |  |  |  | -0.045 |  |  |  |  |  |  | -0.004 | -0.015 | 0.064 | 0.072 | -0.066 | 0.059 |  |  | 
12 | EIF2B5, A0A3B3ITK8 |  |  |  |  | 0.015 |  |  |  | 0.037 |  |  | -0.104 |  |  |  |  |  |  |  | 
13 | FNDC3A (UniProt Q9Y2H6) | 0.198 | 0.024 | -0.112 | 0.04 |  | 0.118 | -0.207 | -0.093 | 0.31 | 0.027 | 0.113 |  |  |  |  |  |  |  |  | 
14 | EHHADH (UniProt Q08426) | -0.05 | 0.08 | 0.007 | -0.09 | -0.023 | 0.021 | -0.084 | -0.016 | -0.003 | -0.027 | 0.031 | 0.008 | -0.029 | 0.059 | 0.045 | -0.106 | 0.128 |  |  | 
15 | EPS8L2 (UniProt Q9H6S3) | 0.082 | 0.009 | 0.133 | -0.086 | -0.026 | -0.028 | -0.021 | 0.002 | 0.031 | -0.054 | -0.084 | 0.015 | 0.037 | -0.041 | -0.108 | 0.055 | -0.002 |  |  | 
16 | FMNL2 isoform 3 (UniProt Q96PY5) | -0.02 | -0.064 | 0.083 | -0.092 | -0.048 | -0.02 | 0.185 | 0.065 | -0.056 | 0.116 | 0.048 | -0.003 |  |  |  |  | 0.071 |  |  | 
17 | EXO5 (UniProt Q9H790) | 0.279 | 0.012 | 0.085 | -0.028 |  | 0.018 | -0.126 | -0.025 |  | 0.217 | -0.067 |  | -0.226 | 0.111 |  |  |  |  |  | 
18 | FAM76B (UniProt Q5HYJ3) | -0.027 | -0.016 | -0.053 | -0.008 | -0.025 | -0.005 | -0.01 | -0.06 | -0.012 | 0.023 | -0.002 | -0.011 |  |  | -0.019 | 0.061 | -0.02 | -0.35 | -0.137 | 0.046
19 | ETFRF1 (UniProt Q6IPR1) | -0.032 | -0.048 | -0.038 | -0.002 | 0.028 | -0.005 | -0.044 | -0.006 | 0.049 | -0.071 | 0.136 | -0.02 | -0.064 | 0.062 |  |  | -0.018 | -0.008 | 0.083 | -0.063
20 | EPB41, A0A2R8Y783 |  |  |  |  | 0.093 |  |  |  |  |  |  | 0.034 | -0.058 | 0.196 | -0.001 | 0.346 | 0.057 | -0.136 | 0.09 | 0.017
21 | ESRRB isoform 1 (UniProt O95718) | 0.1 | -0.783 (active) | 0.016 | 0.236 |  | 0.035 | -0.087 | -0.187 |  |  | 0.053 |  | -0.021 | -0.047 |  |  |  |  |  | 
22 | FBRSL1, A0A3B3IRR3 | -0.014 | 0.042 | -0.028 | -0.024 |  | 0.027 | 0.008 | -0.075 | -0.01 | -0.381 (active) | 0.012 |  | 0 | 0.072 | 0.043 | -0.015 | 0.183 | -0.021 | -0.03 | -0.199
23 | GC isoform 3 (UniProt P02774) |  |  | -0.199 | 0.15 |  | 0.051 | -0.559 (active) |  |  | -0.087 | -0.101 |  |  |  | 0.051 | 0.055 | -0.148 | 0.039 | -0.019 | 0.012
24 | DST isoform 3 (UniProt Q03001) | 0.005 | 0.181 |  |  |  |  |  | -0.01 |  |  |  |  | -0.085 | 0.005 | -0.034 | -0.043 |  |  |  | 
25 | ELAVL4 (UniProt P26378) | 0.073 | -0.063 | 0.015 | -0.012 | -0.04 | 0.065 | 0.064 | 0.026 | -0.061 | -0.005 | -0.026 | 0.073 |  |  | 0.029 | 0.036 | -0.01 | 0.047 | -0.047 | 0.002
